Reference: PubChem BioAssay (NCI)
The panel holds about 79,000 compounds, 15% with a hit somewhere; the sample as a whole holds those more often. Values without a mark were called inactive. Calls of active or inactive are those of the source. Cut-off read from the data, not from the text of the source: active = growth inhibition above about 70%; inactive = the rest.

Legend:
[1] = NCI Yeast Anticancer Drug Screen. Data for the rad50 strain (AID 155);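 note: 0% = growth of vehicle-only cultures of the same strain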; conditions: S. cerevisiae rad50 strain growth inhibition, hits give high values
How it was run: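 DNA repair mutant yeast, compound exposure, growth read-out; inhibition is taken relative to vehicle.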

[2] = NCI Yeast Anticancer Drug Screen. Data for the mec2-1 strain (AID 157); conditions: S. cerevisiae mec2-1 strain, hits give high values
How it was run: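 Each compound was tested on mec2-1 yeast, a strain altered in DNA damage repair or cell cycle control. Growth inhibition is reported relative to vehicle.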

[3] = NCI Yeast Anticancer Drug Screen. Data for the sgs1 mgt1 strain (AID 161);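 note: 0% = growth of cultures given vehicle only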; conditions: S. cerevisiae sgs1 mgt1 strain, hits give high values
How it was run: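 Test agents were incubated with a DNA-repair-mutant yeast strain. Growth was then read and compared against vehicle-treated controls.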

[4] = NCI Yeast Anticancer Drug Screen. Data for the cln2 rad14 strain (AID 165);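 note: 0% = growth equal to vehicle treated cultures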; conditions: S. cerevisiae cln2 rad14 strain, hits give high values
How it was run: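 Test compounds were added to cln2 rad14 yeast cultures; inhibition of growth was then determined by comparison with vehicle treatment.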

[5] = NCI Yeast Anticancer Drug Screen. Data for the bub3 strain (AID 167); conditions: S. cerevisiae bub3 mutant strain, hits give high values
How it was run: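 In this screen, a yeast mutant lacking normal mitotic checkpoint function is challenged with compound. Relative growth versus vehicle gives the inhibition value.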

[6] = NCI Yeast Anticancer Drug Screen. Data for the wt2 strain (AID 169);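 note: 0% = growth of vehicle-treated yeast cultures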; conditions: S. cerevisiae wt2 strain growth inhibition, hits give high values
How it was run: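 The panel's yeast strains carry defined changes in DNA repair or cell cycle genes. Each strain is grown with compound, and growth loss is scored relative to vehicle.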

[7] = NCI Yeast Anticancer Drug Screen. Data for the mlh1 rad18 strain (AID 175); conditions: S. cerevisiae mlh1 rad18 strain growth inhibition, hits give high values
How it was run: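 Inhibition values reflect reduced growth of mutant yeast versus vehicle-treated controls following compound exposure; the mutations affect DNA damage repair.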

[8] = at 5.0 µM (retest, dose inferred, filed as 0.5)
[9] = at 50.0 µM (retest, dose inferred, filed as 5.0)

## CCO/C=C1\SC(=S)N(c2cccc(O)c2)C1=O
[1]; [8]
  growth inhibition: 57%
[1]; [9]
  growth inhibition: 100% (active)
[1]; at 50.0 µM
  growth inhibition: 28.4%
[2]; [8]
  growth inhibition: 74% (active)
[2]; [9]
  growth inhibition: 100% (active)
[2]; at 50.0 µM
  growth inhibition: 15.3%
[3]; [8]
  growth inhibition: 13%
[3]; [9]
  growth inhibition: 90% (active)
[3]; at 50.0 µM
  growth inhibition: 40.4%
[4]; [8]
  growth inhibition: 29%
[4]; [9]
  growth inhibition: 72% (active)
[4]; at 50.0 µM
  growth inhibition: -2.6%
[5]; [8]
  growth inhibition: 6%
[5]; [9]
  growth inhibition: 91% (active)
[5]; at 50.0 µM
  growth inhibition: 40.2%
[6]; at 1.2 µM
  growth inhibition: -13%
[6]; at 3.7 µM
  growth inhibition: -13%
[6]; at 11.0 µM
  growth inhibition: -13%
[6]; at 33.0 µM
  growth inhibition: 22%
[6]; at 100.0 µM
  growth inhibition: 96% (active)
[7]; [8]
  growth inhibition: 54%
[7]; [9]
  growth inhibition: 100% (active)
[7]; at 50.0 µM
  growth inhibition: 70.3% (active)

## CC1(O)Cc2c(O)c3c(c(O)c2CC1O)C(=O)C=CC3=O (centres undefined)
[1]; [8]
  growth inhibition: 9%
[1]; [9]
  growth inhibition: 51%
[1]; at 50.0 µM
  growth inhibition: 72.2% (active)
[2]; [8]
  growth inhibition: 6%
[2]; [9]
  growth inhibition: 46%
[2]; at 50.0 µM
  growth inhibition: 69.2%
[3]; [8]
  growth inhibition: 4%
[3]; [9]
  growth inhibition: 43%
[3]; at 50.0 µM
  growth inhibition: 26.5%
[4]; [8]
  growth inhibition: 7%
[4]; [9]
  growth inhibition: 37%
[4]; at 50.0 µM
  growth inhibition: 14.9%
[5]; [8]
  growth inhibition: 1%
[5]; [9]
  growth inhibition: 56%
[5]; at 50.0 µM
  growth inhibition: 24.2%
[7]; [8]
  growth inhibition: 9%
[7]; [9]
  growth inhibition: 70% (active)

## CCCCCCCCCCCCN
[1]; [8]
  growth inhibition: 71% (active)
[1]; [9]
  growth inhibition: 99% (active)
[1]; at 50.0 µM
  growth inhibition: 77.5% (active)
[2]; [8]
  growth inhibition: 65%
[2]; [9]
  growth inhibition: 99% (active)
[2]; at 50.0 µM
  growth inhibition: 45%
[3]; [8]
  growth inhibition: -4%
[3]; [9]
  growth inhibition: 98% (active)
[3]; at 50.0 µM
  growth inhibition: 81.8% (active)
[4]; [8]
  growth inhibition: 73% (active)
[4]; [9]
  growth inhibition: 100% (active)
[4]; at 50.0 µM
  growth inhibition: 26.6%
[5]; [8]
  growth inhibition: 56%
[5]; [9]
  growth inhibition: 98% (active)
[5]; at 50.0 µM
  growth inhibition: 79.7% (active)
[6]; at 1.2 µM
  growth inhibition: -14%
[6]; at 3.7 µM
  growth inhibition: -21%
[6]; at 11.0 µM
  growth inhibition: -9%
[6]; at 33.0 µM
  growth inhibition: -5%
[6]; at 100.0 µM
  growth inhibition: 97% (active)
[7]; [8]
  growth inhibition: 70% (active)
[7]; [9]
  growth inhibition: 100% (active)
[7]; at 50.0 µM
  growth inhibition: 72.2% (active)

## COc1cccc2c1C(=O)c1c(O)c3c(c(O)c1C2=O)C[C@@](O)(C(C)=O)C[C@@H]3OC1CC(N(C)C)C(O)C(C)O1 (some centres undefined)
[1]; [8]
  growth inhibition: 98% (active)
[1]; [9]
  growth inhibition: 98% (active)
[1]; at 50.0 µM
  growth inhibition: 86.5% (active)
[2]; [8]
  growth inhibition: 98% (active)
[2]; [9]
  growth inhibition: 98% (active)
[2]; at 50.0 µM
  growth inhibition: 90.3% (active)
[3]; [8]
  growth inhibition: 99% (active)
[3]; [9]
  growth inhibition: 99% (active)
[3]; at 50.0 µM
  growth inhibition: 90.8% (active)
[4]; [8]
  growth inhibition: 96% (active)
[4]; [9]
  growth inhibition: 97% (active)
[4]; at 50.0 µM
  growth inhibition: 90.2% (active)
[5]; [8]
  growth inhibition: 99% (active)
[5]; [9]
  growth inhibition: 99% (active)
[5]; at 50.0 µM
  growth inhibition: 88% (active)
[7]; [8]
  growth inhibition: 97% (active)
[7]; [9]
  growth inhibition: 97% (active)

## Cc1n(-c2ccccc2)c2c([n+]1Cc1ccc([N+](=O)[O-])cc1)C(=O)c1ccccc1C2=O
[1]; [8]
  growth inhibition: 1%
[1]; [9]
  growth inhibition: 97% (active)
[1]; at 50.0 µM
  growth inhibition: 85.2% (active)
[2]; [8]
  growth inhibition: -7%
[2]; [9]
  growth inhibition: 98% (active)
[2]; at 50.0 µM
  growth inhibition: 89% (active)
[3]; [8]
  growth inhibition: -10%
[3]; [9]
  growth inhibition: 98% (active)
[3]; at 50.0 µM
  growth inhibition: 88.5% (active)
[4]; [8]
  growth inhibition: 1%
[4]; [9]
  growth inhibition: 92% (active)
[4]; at 50.0 µM
  growth inhibition: 85.2% (active)
[5]; [8]
  growth inhibition: -6%
[5]; [9]
  growth inhibition: 98% (active)
[5]; at 50.0 µM
  growth inhibition: 88.5% (active)
[7]; [8]
  growth inhibition: -8%
[7]; [9]
  growth inhibition: 96% (active)

## Cc1nc2c(nc1C)C(=O)c1ccccc1C2=O
[1]; [8]
  growth inhibition: 19%
[1]; [9]
  growth inhibition: 98% (active)
[1]; at 50.0 µM
  growth inhibition: 85.9% (active)
[2]; [8]
  growth inhibition: 14%
[2]; [9]
  growth inhibition: 99% (active)
[2]; at 50.0 µM
  growth inhibition: 82.4% (active)
[3]; [8]
  growth inhibition: 22%
[3]; [9]
  growth inhibition: 97% (active)
[3]; at 50.0 µM
  growth inhibition: 71.4% (active)
[4]; [8]
  growth inhibition: 11%
[4]; [9]
  growth inhibition: 91% (active)
[4]; at 50.0 µM
  growth inhibition: 31.9%
[5]; [8]
  growth inhibition: 30%
[5]; [9]
  growth inhibition: 99% (active)
[5]; at 50.0 µM
  growth inhibition: 67.3%
[7]; [8]
  growth inhibition: 27%
[7]; [9]
  growth inhibition: 99% (active)

## Cc1nc2cc(Cl)ccc2n1-c1ccccc1
[1]; [8]
  growth inhibition: 39%
[1]; [9]
  growth inhibition: 92% (active)
[1]; at 50.0 µM
  growth inhibition: 66.9%
[2]; [8]
  growth inhibition: 38%
[2]; [9]
  growth inhibition: 98% (active)
[2]; at 50.0 µM
  growth inhibition: 17%
[3]; [8]
  growth inhibition: -7%
[3]; [9]
  growth inhibition: 94% (active)
[3]; at 50.0 µM
  growth inhibition: 77.2% (active)
[4]; [8]
  growth inhibition: 32%
[4]; [9]
  growth inhibition: 99% (active)
[4]; at 50.0 µM
  growth inhibition: 44%
[5]; [8]
  growth inhibition: 4%
[5]; [9]
  growth inhibition: 97% (active)
[5]; at 50.0 µM
  growth inhibition: 76.5% (active)
[6]; at 1.2 µM
  growth inhibition: 7%
[6]; at 3.7 µM
  growth inhibition: 11%
[6]; at 11.0 µM
  growth inhibition: 9%
[6]; at 33.0 µM
  growth inhibition: 37%
[6]; at 100.0 µM
  growth inhibition: 96% (active)
[7]; [8]
  growth inhibition: 36%
[7]; [9]
  growth inhibition: 85% (active)
[7]; at 50.0 µM
  growth inhibition: 60.2%

## CCN1CCC(O)(c2ccc(Oc3ccccc3)cc2)C(C(=O)c2ccc(Oc3ccccc3)cc2)C1 (centres undefined)
[1]; [8]
  growth inhibition: 25%
[1]; [9]
  growth inhibition: 19%
[1]; at 50.0 µM
  growth inhibition: 32.9%
[2]; [8]
  growth inhibition: -10%
[2]; [9]
  growth inhibition: -8%
[2]; at 50.0 µM
  growth inhibition: 22.5%
[3]; [8]
  growth inhibition: 23%
[3]; [9]
  growth inhibition: 28%
[3]; at 50.0 µM
  growth inhibition: -21.9%
[4]; [8]
  growth inhibition: 18%
[4]; [9]
  growth inhibition: 35%
[4]; at 50.0 µM
  growth inhibition: 0.95%
[5]; [8]
  growth inhibition: 14%
[5]; [9]
  growth inhibition: 38%
[5]; at 50.0 µM
  growth inhibition: -23.9%
[7]; [8]
  growth inhibition: 18%
[7]; [9]
  growth inhibition: 40%
